Assay outcomes (PubChem BioAssay)
PostGolgi yeast = phenotypic screen on post-Golgi transport, primary screen; post-Golgi transport phenotypic cell assay; actives 0.9% (n = 98,000); inhibition, % at 10 µM;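 also: yeast cells grown in 1536-well plates; yeast grown about 18 h at 30C before absorbance read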
Cav32 inh = Cav3.2 calcium influx blockers – cell-based, Fluo-4 calcium fluorescence, FDSS, MLSMR library, primary screen. Voltage-dependent T-type calcium channel subunit alpha-1H (Homo sapiens), O95180. Cav3.2-expressing cells; stronger effect = lower value. B-score at 10 µM. actives 4% (n = 100,000). AID 449739, 2010;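 active = single-dose well whose peak fluorescence ratio is a statistical outlier from its plate by either plate-standardised score or position-corrected B-score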
DAT uptake mod = changed hDAT dopamine uptake under cocaine IC80, either direction, primary screen, cocaine antagonist project, cell-based, LLC-PK1 hDAT, [14C]-dopamine uptake, MLSMR; Sodium-dependent dopamine transporter (Homo sapiens), Q01959; LLC-PK1 hDAT cells, [14C]-dopamine uptake with cocaine IC80; actives deviate in either direction; B-score at 10 µM; actives 1.3% (n = 110,000);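 active = Z score or B-score, a plate-position-corrected score, falls beyond the plate's 99.7% confidence bounds, in either direction; inactive = both scores lie inside the 99.7% bounds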;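 also: scored against the spread of the other compound wells on the same plate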
PLAP activator = PLAP enzyme activators, biochemical, luminescence, HTS; activation fold at 20 µM; purified PLAP enzyme, luminescent substrate read-out; stronger effect = higher value; actives 1.2% (n = 96,000); Alkaline phosphatase, placental type (Homo sapiens), P05187; AID 696, 2007; in the data active = activation fold above about 2
PostGolgi ctrl = growth inhibition of yeast control strain, primary screen, counter-screen for post-Golgi transport modulator project. AID 738, 2007. actives 5% (n = 98,000). inhibition, % at 10 µM. efflux-deficient yeast background strain, growth absorbance A615, 16 h
An asterisk follows results filed as active; / = no result given. A selection: hits, their analogues and other compounds. The true share with any hit is near 9.6%. Rule as the data show it, unless noted: active = inhibition above about 30%; inactive = the rest.

SMILES	PostGolgi yeast	Cav32 inh	DAT uptake mod	PLAP activator	PostGolgi ctrl
O=C(CCn1c(=S)[nH]c2ccccc2c1=O)NCC1CCCO1 (stereo not given)	7.8	-4.47*	0.401	0.8	0.3
CCc1cc2c(=O)n(Cc3ccco3)c(SCC(=O)N3CCCc4ccccc43)nc2s1	19.4	-5.31*	-0.443	1.5	17.6
CC1(C)[C@@H](O)CC[C@]2(C)C3C(O)C=C4[C@H]5C[C@@](C)(C(=O)O)CC[C@]5(C)CC[C@]4(C)[C@]3(C)CC[C@@H]12 (stereo not given in full)	/	-1.61	2.57	/	/
CC(=O)OCc1c(C(F)(F)F)nn(C)c1Oc1cccc(C(F)(F)F)c1	0.5	-4.22*	0.0176	1	-0.5
CCC(=O)OCC(=O)c1c(N)n(Cc2ccccc2)c(=O)n(C)c1=O	-0.2	0.363	-0.0123	1.2	-2.1
C=CCC(NC(C)c1ccccc1)c1ccco1 (stereo not given)	-4.1	-1.8	0.668	1.1	3.2
Cc1ccc(-c2nc3cccnc3s2)cc1NS(=O)(=O)c1cccs1	/	-2.33	-0.647	/	/
O=C(c1cc2c(s1)-c1ccccc1OC2)N1CCCC1	-1.3	-2.11	-1.09	0.8	24.5
COc1ccccc1OCC(=O)c1[nH]c(C)c(C(C)=O)c1C	2.4	-0.563	1.17	1	2.1
Cc1cccc(-n2ncc3c(N4CC(C)CC(C)C4)ncnc32)c1 (stereo not given)	2.6	/	-0.205	1.4	33.0*
Cn1c(N)c(C(=O)COC(=O)c2ccco2)c(=O)n(C)c1=O	0.0	0.259	0.35	1	6.0
CCCc1nc(SCc2ccccc2Cl)n[nH]1	-1.3	0.0158	0.997	2.2*	2.4
COC(=O)c1c(NC(=O)CSc2nnnn2-c2ccccc2)sc2c1CCC(C)C2 (stereo not given)	11.9	-0.48	0.00398	1.1	9.8
CCC(=O)c1ccc(O)c(CC=C(C)C)c1	6.7	-0.399	0.424	1.2	31.4*
CC(NC(=O)c1ccc(CS(=O)(=O)Cc2ccccc2F)o1)c1ccc2c(c1)OCCO2 (stereo not given)	1.4	0.00186	-0.194	/	8.2
COC(=O)CN(c1nc(C)c(Br)c(OC)n1)S(=O)(=O)c1ccc(C)cc1	3.4	-5.48*	0.744	1.1	29.5
COCCCn1c(CCC(=O)O)ccc1-c1cccs1	-2.5	/	-0.503	1.2	30.5*
CCCCC1=CC2=C(c3ccco3)C(=O)C(C)(OC(=O)c3ccc(OC)cc3)C(=O)C2=CN1C1CCCCC1 (stereo not given)	/	-0.833	0.98	/	/
COc1ccc(C)cc1NC(=O)C(CCS(C)(=O)=O)NC(C)=O (stereo not given)	-7.5	-0.156	-0.622	0.9	27.0
CCc1cc2cccc(C)c2nc1SCC(=O)N1CCN(C(=O)c2ccco2)CC1	-4.2	/	0.677	1.2	36.0*
CCc1nnc(NC(=O)c2ccc(S(=O)(=O)N3CCCc4ccccc43)cc2)o1	6.8	-1.62	0.288	2.1*	-2.0
CC(=O)c1ccc(NC(=O)/C(=C\c2ccccc2)NC(=O)/C=C/c2ccccc2)cc1	2.9	-1.79	2.05	1.4	4.8
Cc1cc(NC(=O)c2oc3ccccc3c2C)ccc1-n1cnnn1	-7.5	-0.00749	1.73	1	34.3*
COc1cc2c(cc1OC)C(c1cc(OC)c(OC)c(OC)c1)NCC2 (stereo not given)	/	0.176	-0.191	/	/
Cc1ccccc1CSCCNC(=O)CCSc1ccccc1	0.7	-6.07*	0.37	0.9	16.2
SMILES	PostGolgi yeast	Cav32 inh	DAT uptake mod	PLAP activator	PostGolgi ctrl
CCOC(=O)N1CCN(C(=O)c2oc3ccc(S(=O)(=O)N4CCCCC4)cc3c2C)CC1	0.5	0.448	2.99*	1.4	3.8
Cc1cc2cc(C)c3nnc(SCC(=O)N4CCc5ccccc54)n3c2cc1C	1.3	-0.0047	-0.754	1.1	-10.9
CNC(=O)c1c(NC(=O)c2nc3ccccc3s2)sc2c1CCC2	6.6	-1.14	0.137	1.6	12.9
Cn1nnnc1SCC(=O)NC1CCCCC1	-6.0	-0.595	1.01	1.1	2.1
O=C(c1cc(-c2ccccn2)nc2ccc(Br)cc12)N1CCc2ccccc2C1	29.8	/	/	1.4	70.7*
CCCN1C(=O)/C(=C2\SC(N3CCCCC3)=NC2=O)c2ccccc21	2.8	0.825	-0.639	1	39.5*
Brc1ccccc1-c1nnc(COc2cccc3cccnc23)o1	8.6	0.324	2.12	1.5	33.4*
COc1ccnc(N2CCN(c3ccccc3)CC2)c1C#N	3.4	0.12	1.15	0.7	2.2
O=C(CCC(=O)OCC(=O)c1ccc(F)cc1)NC1CCCCC1	40.0*	1.15	0.0009	1	4.3
O=Cc1cn(CC(=O)N2CCCc3ccccc32)c2ccccc12	/	0.893	-0.312	/	/
CC(C)CN(C(=O)c1ccc(=O)n(C)n1)c1nc2ccccc2s1	3.6	-1.5	1.36	1.5	11.3
Cn1cc(C(=O)c2ccc(Cl)cc2Cl)cc1C(=O)N/N=C(\N)COc1ccc(F)cc1	15.2	-6.12*	1.94	1.9	24.5
COc1cccc(C(=O)N(Cc2nc(-c3cccc(C)c3)no2)C(C)C)c1OC	-6.1	-5.76*	-0.0138	1.6	14.2
CC(=O)N(CCC(c1ccccc1)c1ccco1)Cc1cccs1 (stereo not given)	6.4	-7.36*	-0.937	1.4	29.9
CC(=O)Nc1sc2c(c1C#N)CCCC2	7.8	0.459	0.0904	1	9.4
CCOC(=O)/C(=N/Nc1ccc(Cl)cc1)S(=O)(=O)c1ccc(Cl)cc1	-4.9	0.00635	0.0317	1	0.5
O=C(CN1CCCN(Cc2ccc(F)cc2Cl)C1=O)NCc1ccccc1	8.4	0.315	2.63*	1.3	-1.1
COc1ccc(C)cc1NC(=O)CN1CCN(S(=O)(=O)c2ccc(C(C)C)cc2)CC1	-4.5	-1.12	-0.977	0.8	16.6
C/C(O)=C(\C#N)c1nc2ccccc2[nH]1	-0.2	0.722	-0.0397	1	12.4
C#CCSc1nnc(-c2cc3c(C(F)(F)F)nn(C)c3s2)n1C	-2.3	-0.0116	0.00147	1	-9.9
CCN1CCN(c2nc3sc4c(c3c3ncnn23)CC(C)CC4)CC1 (stereo not given)	0.1	0.419	0.0716	1.5	5.1
CCOC(=O)c1cnc(-n2nc(C)cc2C)nc1NCc1ccccc1	3.9	-0.976	0.964	1.2	46.3*
Cc1nc2ccc(NC(=O)N3CCSCC3)cc2nc1C	-8.5	0.626	-0.164	1.1	7.7
Cc1cc(-c2ccccc2)nn1-c1nc2c(c(=O)[nH]c(=O)n2C)n1C	8.5	/	/	1	-4.5
